{"source": "PubChem BioAssay (Tox21)", "note": "Results filed as inconclusive are left out. Activity calls are given as the source filed them. Calls come from the whole dose curve; as a rule, active = well fitted cell-killing curve with a large enough effect in the repeat runs; inconclusive = weak or mixed curves, or effect the other way; inactive = no such curve, though single readings can be large or run the other way."}
{"assay": "qHTS assay to identify small molecule antagonists of the retinoid-related orphan receptor gamma (ROR-gamma) signaling pathway - cell viability counter screen (AID 1159520); note: nearly all actives have a fitted effect of over 50% in size", "settings": "Tet-on RORgamma CHO cells viability, ATP luminescence, 16 h; series mostly up to 92.4 µM", "description": "U.S. Tox21 Program National Center for Advancing Translational Sciences [NCATS] NIH Chemical Genomics Center [NCGC] U.S. Environmental Protection Agency [EPA] National Institutes of Environmental Health Sciences [NIEHS] National Toxicology Program [NTP] U.S. Food and Drug Administration [FDA] Tox21 Assay Overview: Nuclear steroid hormone receptors are involved in many biological processes including inflammatory responses, cell proliferation, and apoptosis. Environmental factors or compounds disrupting these nuclear receptor pathways and gene expression may promote susceptibility to immunotoxicants and autoimmune diseases. One important group of these expression factors are the retinoid-related orphan receptors. To assess compounds that may interfere with the retinoid-related orphan receptor gamma (ROR-gamma) transcription factor, a cell-based luciferase assay was used. The CHO cell-based assay utilizes a TET-inducible ROR expression factor and ROR response element-LUC reporter gene. Reporter gene activity was induced using Doxycycline Hyclate and measured after 16 hr incubation. Tet-on ROR gamma CHO cells were used to screen against the Tox21 10K compound library for cytotoxicity by measuring the viability of the cells based on the quantitation of the ATP.\nTox21 Assay Protocol Summary: Tet-on ROR gamma CHO cells were dispensed at 1,000 cells in 4 uL of culture medium per well into white wall/solid bottom 1536-well plates using a Multidrop Combi (Thermo Scientific, Waltham, MA) dispenser. Following incubation at 37 C and 5% CO2 for 4 hr, 23 nL of compounds dissolved in DMSO, positive controls or DMSO only were transferred by a Pintool station (Kalypsys, San Diego, CA) and after 2 hr incubation at 37 C, one ul of 1 uM (final concentration) of Doxycycline Hyclate was added to all the wells by using a Flying Reagent Dispenser (FRD) (Aurora Discovery, San Diego, CA). After 16 hr incubation at 37 C and 5% CO2, 5 uL of CellTiter-Glo reagent (Promega Corporation, Madison, WI) was added to each assay plate using FRD. After 30 min incubation at room temperature, luminescence was quantified on a ViewLux plate reader (Perkin Elmer, Waltham, MA)."}
{"smiles": "CCO[Si](CCC#N)(OCC)OCC", "outcome": "inactive"}
{"smiles": "CCOCC(=O)O", "outcome": "inactive"}
{"smiles": "C[C@]12CCC(=O)C=C1CC[C@@H]1[C@@H]2[C@@H](O)C[C@@]2(C)[C@H]1CC[C@]2(O)C(=O)CO", "outcome": "inactive"}
{"smiles": "O=C1C(c2[nH]c3ccccc3c2O)=Nc2ccccc21", "outcome": "inactive"}
{"smiles": "Cc1ccc(C(C)C)c(O)c1", "outcome": "inactive"}
{"smiles": "C=CCc1ccc(OC)c(OC)c1", "outcome": "inactive"}
{"smiles": "CC(C)(C#N)c1cc(Cn2cncn2)cc(C(C)(C)C#N)c1", "outcome": "inactive"}
{"smiles": "O=C(O)CCCCCCCCC(=O)O", "outcome": "inactive"}
{"smiles": "NCCCCCCN", "outcome": "inactive"}
{"smiles": "O=c1[nH]cnc2[nH]ncc12", "outcome": "inactive"}
{"smiles": "CSc1ccc(Cl)cc1", "outcome": "inactive"}
{"smiles": "CN(C)c1ccc(Cc2ccc(N(C)C)cc2)cc1", "outcome": "inactive"}
{"smiles": "CCCCCCC=O", "outcome": "inactive"}
{"smiles": "COC(=O)c1cccnc1", "outcome": "inactive"}
{"smiles": "CN(C)c1ccc(O)c2c1C[C@H]1C[C@H]3[C@H](N(C)C)C(=O)C(C(N)=O)=C(O)[C@@]3(O)C(=O)C1=C2O", "outcome": "inactive"}
{"smiles": "O=C(O)Cn1c(=O)n(Cc2ccc(Br)cc2F)c(=O)c2ccc(Cl)cc21", "outcome": "inactive"}
{"smiles": "COc1ccc(OC)cc1", "outcome": "inactive"}
{"smiles": "NCCN1CCNCC1", "outcome": "inactive"}
{"smiles": "CC(C)(Oc1ccc(CCNC(=O)c2ccc(Cl)cc2)cc1)C(=O)O", "outcome": "inactive"}
{"smiles": "C=C(C)C(=O)OCC(C)C", "outcome": "inactive"}
{"smiles": "COc1ccc(C)cc1N", "outcome": "inactive"}
{"smiles": "Cc1ccc2ncccc2c1", "outcome": "inactive"}
{"smiles": "OCc1ccccc1", "outcome": "inactive"}
{"smiles": "CNC(=S)N(C)C", "outcome": "inactive"}
{"smiles": "CC1(C)NC(=O)NC1=O", "outcome": "inactive"}
{"smiles": "c1ccc(Oc2ccccc2)cc1", "outcome": "inactive"}
{"smiles": "COCCCN", "outcome": "inactive"}
{"smiles": "CC(=O)OCCOC(C)=O", "outcome": "inactive"}
{"smiles": "C=Cc1ccc(C)cc1", "outcome": "inactive"}
{"smiles": "C[Si]1(C)O[Si](C)(C)O[Si](C)(C)O[Si](C)(C)O1", "outcome": "inactive"}
{"smiles": "CCCCOC(=O)c1ccc(N)cc1", "outcome": "inactive"}
{"smiles": "CC(C)OP(=O)(CP(=O)(OC(C)C)OC(C)C)OC(C)C", "outcome": "inactive"}
{"smiles": "CCCCCCO", "outcome": "inactive"}
{"smiles": "c1ccc2c(c1)Cc1ccccc1-2", "outcome": "inactive"}
{"smiles": "CCCCCCCCCCCCCCCCO", "outcome": "inactive"}
{"smiles": "O=[N+]([O-])c1ccc2nc[nH]c2c1", "outcome": "inactive"}
{"smiles": "COC(=O)CCCC(=O)OC", "outcome": "inactive"}
{"smiles": "CC1(C)CC(N)CC(C)(CN)C1", "note": "(stereo not given)", "outcome": "inactive"}
{"smiles": "Nc1ccc(Cl)c(N)c1", "outcome": "inactive"}
{"smiles": "CC(=O)Oc1ccc(C)cc1", "outcome": "inactive"}
